PubChem BioAssay (NCI)
Values joined by “and” are separate entries in the source; they are usually repeats but may differ in a detail not shown here. Identical values can stand only once. About 79,000 compounds went through this panel and 15% of them were active in at least one assay; those are over-represented in the sample as a whole. No stated cut-off is given here; in the data, active means growth inhibition above about 70%; inactive means the rest. Where a SMILES comes first, the peptide text is derived from it. The star is where a group is joined. Fmoc = O=C(OCC1c2ccccc2-c2ccccc21)*; Boc = CC(C)(C)OC(=O)*; OtBu = CC(C)(C)O*

How the values were obtained:
[1] = NCI Yeast Anticancer Drug Screen. Data for the rad50 strain (AID 155);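 further: 0% = growth of vehicle-only cultures of the same strain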; conditions: S. cerevisiae rad50 strain growth inhibition; at 50.0 µM; stronger effect = higher value
In short: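 Inhibition values express reduced yeast growth in compound-treated cultures relative to vehicle-treated controls.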

[2] = NCI Yeast Anticancer Drug Screen. Data for the mec2-1 strain (AID 157); conditions: S. cerevisiae mec2-1 strain, at 50.0 µM, stronger effect = higher value
In short: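 Readout is yeast growth inhibition, normalised to vehicle-treated controls, in the mec2-1 strain exposed to compound.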

[3] = NCI Yeast Anticancer Drug Screen. Data for the sgs1 mgt1 strain (AID 161);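 further: 0% = growth of cultures given vehicle only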; conditions: S. cerevisiae sgs1 mgt1 strain, at 50.0 µM, stronger effect = higher value
In short: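 Percent growth inhibition was derived by comparing compound-exposed mutant yeast with vehicle-exposed cultures. The strain carries alterations in DNA damage repair.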

[4] = NCI Yeast Anticancer Drug Screen. Data for the cln2 rad14 strain (AID 165);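 further: 0% = growth equal to vehicle treated cultures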; conditions: S. cerevisiae cln2 rad14 strain, at 50.0 µM, stronger effect = higher value
In short: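 Relative to vehicle controls, growth inhibition of compound-treated cln2 rad14 yeast was recorded.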

[5] = NCI Yeast Anticancer Drug Screen. Data for the bub3 strain (AID 167); conditions: S. cerevisiae bub3 mutant strain, at 50.0 µM, stronger effect = higher value
In short: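 Steps: expose the mutant yeast strain to compound; grow alongside vehicle-treated cultures; measure growth; express inhibition against the vehicle cultures.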

[6] = NCI Yeast Anticancer Drug Screen. Data for the mlh1 rad18 strain (AID 175); conditions: S. cerevisiae mlh1 rad18 strain growth inhibition; at 50.0 µM; stronger effect = higher value
In short: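 Test agents were incubated with a yeast strain of defined genotype (DNA damage repair defect). Inhibition of growth was derived by comparison with vehicle-exposed cultures.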

Measured: growth inhibition

O=C(O)CC(c1ccccc1)c1ccccc1
inactive: [1] -47.2% and 9.6% | [2] -39% and -5.4% | [3] -2.95% and 2.15% | [4] 3.35% and -3.55% | [5] -30.6% and -21.7% | [6] -28.1% and -0.95%

CC(=O)NC1CCC(C(F)(F)F)CC1 (stereo unspecified)
inactive: [1] 9.9% and 2.15% | [2] 5.75% and -5.7% | [3] -9.5% and -4.95% | [4] -6.2% and -21.2% | [5] -1.75% and -2.55% | [6] 12.8% and 8.05%

NC(N)=N/N=C(/C=N/N=C(N)N)C(O)C(O)CO (stereo unspecified)
inactive: [1] -11% and -10.4% | [2] -1.95% and -8.1% | [3] -7.6% and 3.3% | [4] -39.3% and -17.4% | [5] -18.1% and -13.7% | [6] -20.4% and -19.9%

O=C(O)CSc1ccccc1C(=O)O
inactive: [1] -1.35% and -7.9% | [2] -11.9% and -40.9% | [3] 1.6% and -35.4% | [4] -27.9% and 22.3% | [5] 6.15% and -33.8% | [6] -17.9% and -4.25%

O=c1[nH]c(CCc2ccccc2)nc2ccccc12
inactive: [1] -5.1% and -47.5% | [2] 7.85% and -42.1% | [3] -7.2% and -23.5% | [4] -38% and -11.1% | [5] -26.8% and -31.9% | [6] -2.8% and -4.05%

CCC(C(=O)O)C(=O)O.[NH-]CC[NH-].[Pt+2]
inactive: [1] -23.6% and -13.2% | [2] -8% and -3.95% | [3] -8.05% and -16.4% | [4] -29.4% and -13.5% | [5] 1.3% and 2% | [6] -10.8% and -24%

CC(C)=CCCC(C)C1CCC2(C)C3=C(CCC12C)C1(C)CCC(O)C(C)(C)C1CC3 (stereo unspecified)
inactive: [1] 32.6% and 9.75% | [2] 16.4% and 2.65% | [3] 27.6% and 20.9% | [4] 25.9% and -0.25% | [5] 7.8% and 15.2% | [6] 23.9% and 29.6%

O=c1[nH]c(SCc2ccccc2[N+](=O)[O-])nc2nc[nH]c12
inactive: [1] -3.6% and -22.9% | [2] -20.8% and 6.4% | [3] -11.8% and -0.5% | [4] -12.7% and 23.1% | [5] -10.8% and -30% | [6] -1.9% and -8.05%

NC1CCCCCCC1
inactive: [1] 4.85% and 5.55% | [2] -4.95% and 2.2% | [3] 0.75% and 3.8% | [4] -4.2% and 1% | [5] 9.85% and 3.6% | [6] 0.55% and 2.7%

C/C(=N\O)c1ccccc1
inactive: [1] -11.2% and 18.9% | [2] -20.4% and -5.5% | [3] -3.5% and 13% | [4] 2.8% and -13.4% | [5] 8.3% and -2.6% | [6] -19.9% and 14.5%

COc1cc(-c2[o+]c3cc(O)cc(O)c3cc2O)cc(O)c1O
inactive: [1] 28.6% and 0.3% | [2] 17.6% and -25.1% | [3] 23.1% and 0.7% | [4] 12.5% and -24.9% | [5] 19.6% and 19.1% | [6] 30.2% and 24.2%

CC(C)(C)OC(=O)CCC(NC(=O)OCC1c2ccccc2-c2ccccc21)C(=O)NC(Cc1c[nH]c2ccccc12)C(=O)NC(CCCCNC(=O)OC(C)(C)C)C(=O)N1CCCC1C(=O)NCC(N)=O (stereo unspecified) (Fmoc-E(OtBu)WK(Boc)PG-NH2; configuration not given here)
inactive: [1] -24.2% and -27.9% | [2] -23.1% and -22.1% | [3] -12.7% and -17% | [4] 5.7% and 12.8% | [5] -16.6% and -4.35% | [6] -17.8% and -22.2%

OC/C=C/c1ccccc1
inactive: [1] 5.7% and 14.7% | [2] 6.7% and -3.15% | [3] 12.1% and -16.6% | [4] 10.1% and -2.55% | [5] 2.65% and 12.1% | [6] 14.7% and -8.85%

Nc1ccc2nc[nH]c2c1
inactive: [1] -15.3% and 18.9% | [2] -7.6% and -4.65% | [3] -7.55% and -18.6% | [4] 14.7% and 16.6% | [5] 2.25% and -1% | [6] -0.9% and 14.3%

CC(C)c1ccc2c(c1)CC[C@H]1[C@](C)(C#N)CCC[C@]21C
inactive: [1] 1.1% and 0.25% | [2] -20.8% and -11.4% | [3] 0.6% and -17.2% | [4] -28.4% and -20.4% | [5] 1.25% and 13.2% | [6] 9.85% and 34.7%

CSCCC(N)C(=O)NCC(=O)O (stereo unspecified)
inactive: [1] -13.8% and -37.5% | [2] -22.9% and -23.1% | [3] -10.8% and 1.4% | [4] 2.9% and -35.9% | [5] -16.1% and -12% | [6] -11.4% and -8.65%

c1ccc(C(c2ccccc2)N2CCCC2)cc1
inactive: [1] -4.05% and 7.15% | [2] -14.7% and 10.8% | [3] -5.7% and 4.6% | [4] 41.1% and -0.2% | [5] 2.25% and 3.7% | [6] 25.9% and -7%

CN1C(=O)N/C(=C\c2ccc(S(=O)(=O)N/N=C\C(O)C(O)C(O)C(O)CO)cc2)C1=O (stereo unspecified)
inactive: [1] 2.65% and 7.85% | [2] 8.3% and 22.2% | [3] 17.9% and -4.2% | [4] 7.65% and 3.75% | [5] -19.1% and -1% | [6] 15.3% and 41.5%

CC(=O)OC1COC(n2cnc3c(=S)nc[nH]c32)C(OC(C)=O)C1OC(C)=O (stereo unspecified)
inactive: [1] 24.2% and -2.35% | [2] -0.1% and -1.6% | [3] 21.3% and -16.4% | [4] 18.4% and -19.2% | [5] 0.7% and 1.65% | [6] 7.35% and -11.9%

CC(=O)OCC(OC(C)=O)C(OC(C)=O)C(OC(C)=O)C(C=NN(C(C)=O)S(=O)(=O)c1ccc(/C=C2\NC(=O)N(C)C2=O)cc1)OC(C)=O (stereo unspecified)
inactive: [1] 10.8% and 20.4% | [2] 5.25% and -9.85% | [3] 19.9% and 15.7% | [4] 12.8% and 33.5% | [5] 12.7% and 12.6% | [6] 22.8% and 12.1%

Oc1ccccc1-c1nc2ccccc2o1
inactive: [1] 4.85% and 8.3% | [2] -10.8% and -25.2% | [3] -13.8% and 7.15% | [4] -6.75% and 1.4% | [5] 1.05% and 24.3% | [6] 3.6% and 0.9%
